The values that follow come from the supplement of paper PMC7156485.

Holding throughout (details): concentration: 10 µM; 24 h
Test [1] relates to HCC1569. As to the kind of experiment: cell number relative to DMSO (% of DMSO); higher = more cells (less growth inhibition / toxicity). Put shortly: (§1)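 Using 384-well plates with 800 cells per well in RPMI plus 10% FBS, HCC1569 and TDF cells were exposed to compounds at 10 µM, in triplicate, for 24 h at 37 °C. Imaging of six fields per well at ×10 followed H1.0 and DAPI staining. The reported quantity, H1.0 nuclear intensity or cell number, is a median of replicates given as percent of the plate control, and HCC1569 values were smoothed for positional effects.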

Test [2] deals with TDF. The test is described as above. In a few lines:
as §1

The subject of test [3] is TDF. Description: H1.0 immunofluorescence intensity relative to DMSO (% of DMSO); higher = stronger H1.0 induction, active = 120 or more. Put shortly:
as §1

For test [4], the system named is HCC1569. Description: H1.0 immunofluorescence intensity relative to DMSO (% of DMSO); higher = stronger H1.0 induction, active = 140 or more. In a few lines: as §1

± gives the standard deviation of the averaged measurements.
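Throughout, for H1.0 immunofluorescence intensity relative to DMSO: TDF is a line of transformed human dermal fibroblasts of mesenchymal origin.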
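Throughout, for cell number relative to DMSO: TDF denotes transformed human dermal fibroblasts of mesenchymal origin.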

Regarding `O=c1c(O)c(-c2cc(O)c(O)c(O)c2)oc2cc(O)cc(O)c12` [Myricetin], the figures for the cell number with HCC1569 [1] and in the test on TDF [2] were 102 ± 3.7 and 101 ± 3.9, respectively. Further, the figures for the H1.0 immunofluorescence intensity in the test on TDF [3] and with HCC1569 [4] were 88.4 (inactive) and 91.7 (inactive), respectively.
Taken in the same sequence, the figures for `CCCCCC=CC=CC(O)CCCCCCCC(=O)O` (stereo unspecified) were 104, 100, 100 (inactive) and 100 (inactive).
`CCCCCCCCC=CCCCCCCCC(=O)O` [9(Z)-Octadecenoic acid]: the values for the cell number in the test on HCC1569 [1] and in the test on TDF [2] were 104 and 97.1, respectively. In addition, the H1.0 immunofluorescence intensity is 97.5 (inactive) in the test with TDF [3] and 103 (inactive) in the test on HCC1569 [4].
For `Nc1nc(N)c2nc(-c3ccccc3)c(N)nc2n1` [Triamterene], the values for the cell number in the test on HCC1569 [1] and in the test with TDF [2] were 98.6 and 112, respectively. For the same compound, the figures for the H1.0 immunofluorescence intensity in the test on TDF [3] and in the test on HCC1569 [4] were 85.8 (inactive) and 102 (inactive), respectively.
In the case of `Cl.c1ccc(CN2CCC3(CCCc4ccccc43)CC2)cc1` [L-687,384 hydrochloride], the cell number in the test on HCC1569 [1] was 103; in the test with TDF [2] it was 96. For the same compound, the H1.0 immunofluorescence intensity in the test with TDF [3] was 93.7 (inactive); in the test on HCC1569 [4], 103 (inactive).
Consider `CCOC(=O)Oc1c(OC)cc(C(=O)OC2CC3CN4CCc5c([nH]c6cc(OC)ccc56)C4CC3C(C(=O)OC)C2OC)cc1OC` (stereo unspecified) [Syrosingopine], for which the cell number in the test with HCC1569 [1] is 94.7; in the test with TDF [2], 104. For the same compound, the H1.0 immunofluorescence intensity was 96.8 (inactive) in the test with TDF [3] and 105 (inactive) with HCC1569 [4].
Taken in the same sequence, the figures for `Cc1cccc(C=Cc2ccccc2)n1` were 101, 104, 96.7 (inactive) and 100 (inactive).
For `CCN(CC)CCNC(=O)c1ccc(N)cc1.Cl` [Procainamide.HCl] the same measures were 108, 101, 91.2 (inactive) and 101 (inactive).
`O=c1cc(N2CCOCC2)oc2c1ccc1ccccc12` [DNA-PK Inhibitor II]: the cell number is 98.1 with HCC1569 [1] and 97.4 in the test with TDF [2]. The H1.0 immunofluorescence intensity in the test on TDF [3] was 92.5 (inactive); with HCC1569 [4], 112 (inactive).
Take `O=C(O)C=Cc1c[nH]c2ccccc12` [3-Beta-Indoleacrylic acid]: the cell number worked out at 97.9 in the test on HCC1569 [1] and 101 in the test on TDF [2]. Moreover, the H1.0 immunofluorescence intensity in the test with TDF [3] is 94.8 (inactive); in the test on HCC1569 [4], 95.1 (inactive).
For `CCCCCC(O)C=CC1C=CC(=O)C1CCCCCCC(=O)O` (stereo unspecified) [Prostaglandin A1] the same measures were 97 ± 5.2, 98 ± 2.2, 93.3 (inactive) and 93.8 (inactive).
For `CCCCNc1ncc(C(=O)NCc2ccc(-n3ccnc3)cc2)c(NC2CCC(O)CC2)n1` (stereo unspecified), the cell number with HCC1569 [1] stood at 65.8; with TDF [2], 63.4. Further, the values for the H1.0 immunofluorescence intensity with TDF [3] and in the test on HCC1569 [4] were 118 (inactive) and 104 (inactive), respectively.
Regarding `CCCNC(C)C(=O)Nc1ccccc1C.Cl` (stereo unspecified) [Prilocaine hydrochloride], the figures for the cell number with HCC1569 [1] and with TDF [2] were 103 and 107, respectively. For the same compound, the H1.0 immunofluorescence intensity in the test with TDF [3] is 86.9 (inactive); in the test with HCC1569 [4] it was 96.2 (inactive).
For `Nc1nc2ccc(Cl)cc2n2c(-c3ccccc3)nnc12` [8-chloro-1-phenyl[1,2,4]triazolo[4,3-a]quinoxalin-4-ylamine] the same measures were 104, 102, 93.9 (inactive) and 99 (inactive).
Take `Oc1ccccc1O` [Pyrocatechol]: the values for the cell number in the test on HCC1569 [1] and with TDF [2] were 73.6 and 87.2, respectively. Moreover, the H1.0 immunofluorescence intensity with TDF [3] was 93.7 (inactive); with HCC1569 [4], 117 (inactive).
For `CCCCCCCCC=CCCCCCCCCCCCC(=O)O` [13(Z)-Docosenoic acid] the same measures were 104, 108, 95.2 (inactive) and 102 (inactive).
`CCC(C(=O)C(C)C(O)C(C)CCc1ccc(C)c(O)c1C(=O)[O-])C1OC(CC)(C2CCC(O)(CC)C(C)O2)CC1C.[Na+]` (stereo unspecified) [Lasalocid A]: the results for the cell number in the test with HCC1569 [1] and in the test on TDF [2] were 79.3 and 88.5, respectively. The H1.0 immunofluorescence intensity with TDF [3] was 105 (inactive); in the test on HCC1569 [4], 94.6 (inactive).
With `O=C1NC(=O)C(c2c[nH]c3ccccc23)=C1c1c[nH]c2ccccc12` [Bisindolylmaleimide IV], the cell number was found to be 91.2 in the test on HCC1569 [1] and 119 with TDF [2]. Further, the H1.0 immunofluorescence intensity in the test on TDF [3] is 94.7 (inactive); in the test with HCC1569 [4], 136 (inactive).
Consider `O=c1cc(N2CCOCC2)oc2c(-c3ccccc3)cccc12`, for which the values for the cell number in the test with HCC1569 [1] and in the test with TDF [2] were 83.3 and 102, respectively. Also, the H1.0 immunofluorescence intensity in the test with TDF [3] is 88 (inactive); in the test with HCC1569 [4] it was 155 (active).
With `O=P(O)(O)C(Cl)(Cl)P(=O)(O)O` [Clodronic acid], the cell number worked out at 101 with HCC1569 [1] and 103 with TDF [2]. The H1.0 immunofluorescence intensity in the test on TDF [3] was 88.3 (inactive); in the test with HCC1569 [4], 102 (inactive).
For `Nc1c2c(nc3ccccc13)CCCC2` [Tacrine], the cell number came to 102 with HCC1569 [1] and 97.1 in the test on TDF [2]. The results for the H1.0 immunofluorescence intensity in the test on TDF [3] and in the test on HCC1569 [4] were 95.7 (inactive) and 109 (inactive), respectively.
Consider `COc1cc2ncnc(Nc3ccc(Cl)cc3Cl)c2cc1OC` [Ste11 MAPKKK Activation Inhibitor], for which the cell number came to 83.8 in the test on HCC1569 [1] and 97.5 with TDF [2]. Also, the H1.0 immunofluorescence intensity is 89.8 (inactive) with TDF [3] and 130 (inactive) in the test with HCC1569 [4].
For `CC(C)[N+]1(C)C2CCC1CC(OC(=O)C(CO)c1ccccc1)C2.[Br-]` (stereo unspecified) [Ipratropium.Br], the cell number in the test on HCC1569 [1] stood at 102; in the test with TDF [2], 98. The H1.0 immunofluorescence intensity with TDF [3] was 91.5 (inactive); in the test on HCC1569 [4], 110 (inactive).
With `CCN(CC)C(=O)c1ccc(Nc2nc(OCC3CCCCC3)c3[nH]cnc3n2)cc1` [Cdk2 Inhibitor IV,                 NU6140], the cell number in the test with HCC1569 [1] was determined as 73.4; in the test on TDF [2] it was 51.1. In addition, the H1.0 immunofluorescence intensity is 98.1 (inactive) in the test on TDF [3] and 158 (active) with HCC1569 [4].
